Test results published in the supplement of paper PMC10849652.
The full data set covers some 8,800 targets. This sample favours those with a hit. About 0.5% of all pairs of compound and target were hits. Unmarked numbers belong to inactive results.

Experiments:
Assay in all cases: log2 fold change, soluble protein after heating vs DMSO (PISA); higher = thermal stabilisation; K562 lysate, 10 uM; active = over 0.2 and 3.5 SD of the protein, either way, in both replicates (recomputed)
lapatinib = compound: CS(=O)(=O)CCNCc1ccc(-c2ccc3ncnc(Nc4ccc(OCc5cccc(F)c5)c(Cl)c4)c3c2)o1 [lapatinib]
Method in brief: (§1)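 Thermal stability, expressed as log-two fold change relative to solvent controls, is given from duplicates. Crude K562 extract in PBS pH 7.4 with 1 mM MgCl2, at 1 mg/mL protein, was treated with 10 μM compound for 30 min and heated in aliquots for 3 min across 48°C-58°C. After pooling, adjustment to 0.5% NP-40 at 4°C and centrifugation at 21,000xg for 90 min, supernatant protein was measured by TMTpro 16plex LC-MS/MS with channel sums equalised.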

crizotinib = compound: C[C@@H](Oc1cc(-c2cnn(C3CCNCC3)c2)cnc1N)c1c(Cl)ccc(F)c1Cl [crizotinib]
Method in brief: as §1

[1] = compound: C[C@H](C1=CC=C(C=C1)C(=O)NC2=C3C=CNC3=NC=C2)N
Method in brief: as §1

duvelisib = compound: C[C@H](Nc1ncnc2nc[nH]c12)c1cc2cccc(Cl)c2c(=O)n1-c1ccccc1 [duvelisib]
Method in brief: as §1

gandotinib = compound: Cc1cc(Nc2cc(CN3CCOCC3)c3nc(C)c(Cc4ccc(Cl)cc4F)n3n2)n[nH]1 [gandotinib]
Method in brief: as §1

doramapimod = compound: Cc1ccc(-n2nc(C(C)(C)C)cc2NC(=O)Nc2ccc(OCCN3CCOCC3)c3ccccc23)cc1 [doramapimod]
Method in brief: as §1

[2] = compound: Cc1cccc(CC(=O)N2CCc3c2ccc(-c2cn(C)c4ncnc(N)c24)c3F)n1
Method in brief: as §1

dasatinib = compound: Cc1nc(Nc2ncc(C(=O)Nc3c(C)cccc3Cl)s2)cc(N2CCN(CCO)CC2)n1 [dasatinib]
Method in brief: as §1

[3] = compound: Cn1cc(-c2ccc3c(c2)CCN3C(=O)Cc2cccc(C(F)(F)F)c2)c2c(N)ncnc21
Method in brief: as §1

quisinostat = compound: Cn1cc(CNCC2CCN(c3ncc(C(=O)NO)cn3)CC2)c2ccccc21 [quisinostat]
Method in brief: as §1

[4] = compound: NC(=O)Nc1cc(-c2cccc(F)c2)sc1C(=O)N[C@H]1CCCNC1
Method in brief: as §1

[5] = compound: NC(=O)c1cnc(N[C@@H]2CCCC[C@@H]2N)nc1Nc1cccc(-n2nccn2)c1
Method in brief: as §1

[6] = compound: NC1(c2ccc(-c3nc4ccn5c(=O)[nH]nc5c4cc3-c3ccccc3)cc2)CCC1
Method in brief: as §1

pictilisib = compound: CS(=O)(=O)N1CCN(Cc2cc3nc(-c4cccc5[nH]ncc45)nc(N4CCOCC4)c3s2)CC1 [pictilisib]
Method in brief: as §1

tozasertib = compound: Cc1cc(Nc2cc(N3CCN(C)CC3)nc(Sc3ccc(NC(=O)C4CC4)cc3)n2)n[nH]1 [tozasertib]
Method in brief: as §1

bafetinib = compound: Cc1ccc(NC(=O)c2ccc(CN3CC[C@H](N(C)C)C3)c(C(F)(F)F)c2)cc1Nc1nccc(-c2cncnc2)n1 [bafetinib]
Method in brief: as §1

nilotinib = compound: Cc1cn(-c2cc(NC(=O)c3ccc(C)c(Nc4nccc(-c5cccnc5)n4)c3)cc(C(F)(F)F)c2)cn1 [nilotinib]
Method in brief: as §1

[7] = compound: Cc1nc(Nc2n[nH]c3c2CN(C(=O)N[C@H](CN(C)C)c2ccccc2)C3(C)C)c2sccc2n1
Method in brief: as §1

[8] = compound: Cc1ncc(-c2ccnc(Nc3ccc(S(C)(=O)=O)cc3)n2)n1C(C)C
Method in brief: as §1

tipifarnib = compound: Cn1cncc1[C@@](N)(c1ccc(Cl)cc1)c1ccc2c(c1)c(-c1cccc(Cl)c1)cc(=O)n2C [tipifarnib]
Method in brief: as §1

Chain of UniProt Q9BT30 (Q9BT30 whole entry, looked up): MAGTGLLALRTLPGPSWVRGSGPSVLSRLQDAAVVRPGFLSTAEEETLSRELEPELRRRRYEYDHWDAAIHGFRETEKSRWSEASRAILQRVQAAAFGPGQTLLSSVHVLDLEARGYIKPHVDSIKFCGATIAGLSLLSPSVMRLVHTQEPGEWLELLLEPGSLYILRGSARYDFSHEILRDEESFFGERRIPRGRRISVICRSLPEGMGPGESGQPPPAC
Chain of UniProt P27216 (P27216 whole entry, looked up): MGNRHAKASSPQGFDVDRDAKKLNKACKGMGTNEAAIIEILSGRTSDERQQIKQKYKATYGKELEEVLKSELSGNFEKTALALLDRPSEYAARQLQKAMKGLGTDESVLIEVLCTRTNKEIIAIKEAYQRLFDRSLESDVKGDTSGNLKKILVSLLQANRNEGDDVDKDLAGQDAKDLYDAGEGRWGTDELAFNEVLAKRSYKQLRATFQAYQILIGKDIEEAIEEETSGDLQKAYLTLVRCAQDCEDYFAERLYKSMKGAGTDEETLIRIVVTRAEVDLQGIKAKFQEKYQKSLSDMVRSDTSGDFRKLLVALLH
Chain of UniProt Q9BXX2 (Q9BXX2 whole entry, looked up): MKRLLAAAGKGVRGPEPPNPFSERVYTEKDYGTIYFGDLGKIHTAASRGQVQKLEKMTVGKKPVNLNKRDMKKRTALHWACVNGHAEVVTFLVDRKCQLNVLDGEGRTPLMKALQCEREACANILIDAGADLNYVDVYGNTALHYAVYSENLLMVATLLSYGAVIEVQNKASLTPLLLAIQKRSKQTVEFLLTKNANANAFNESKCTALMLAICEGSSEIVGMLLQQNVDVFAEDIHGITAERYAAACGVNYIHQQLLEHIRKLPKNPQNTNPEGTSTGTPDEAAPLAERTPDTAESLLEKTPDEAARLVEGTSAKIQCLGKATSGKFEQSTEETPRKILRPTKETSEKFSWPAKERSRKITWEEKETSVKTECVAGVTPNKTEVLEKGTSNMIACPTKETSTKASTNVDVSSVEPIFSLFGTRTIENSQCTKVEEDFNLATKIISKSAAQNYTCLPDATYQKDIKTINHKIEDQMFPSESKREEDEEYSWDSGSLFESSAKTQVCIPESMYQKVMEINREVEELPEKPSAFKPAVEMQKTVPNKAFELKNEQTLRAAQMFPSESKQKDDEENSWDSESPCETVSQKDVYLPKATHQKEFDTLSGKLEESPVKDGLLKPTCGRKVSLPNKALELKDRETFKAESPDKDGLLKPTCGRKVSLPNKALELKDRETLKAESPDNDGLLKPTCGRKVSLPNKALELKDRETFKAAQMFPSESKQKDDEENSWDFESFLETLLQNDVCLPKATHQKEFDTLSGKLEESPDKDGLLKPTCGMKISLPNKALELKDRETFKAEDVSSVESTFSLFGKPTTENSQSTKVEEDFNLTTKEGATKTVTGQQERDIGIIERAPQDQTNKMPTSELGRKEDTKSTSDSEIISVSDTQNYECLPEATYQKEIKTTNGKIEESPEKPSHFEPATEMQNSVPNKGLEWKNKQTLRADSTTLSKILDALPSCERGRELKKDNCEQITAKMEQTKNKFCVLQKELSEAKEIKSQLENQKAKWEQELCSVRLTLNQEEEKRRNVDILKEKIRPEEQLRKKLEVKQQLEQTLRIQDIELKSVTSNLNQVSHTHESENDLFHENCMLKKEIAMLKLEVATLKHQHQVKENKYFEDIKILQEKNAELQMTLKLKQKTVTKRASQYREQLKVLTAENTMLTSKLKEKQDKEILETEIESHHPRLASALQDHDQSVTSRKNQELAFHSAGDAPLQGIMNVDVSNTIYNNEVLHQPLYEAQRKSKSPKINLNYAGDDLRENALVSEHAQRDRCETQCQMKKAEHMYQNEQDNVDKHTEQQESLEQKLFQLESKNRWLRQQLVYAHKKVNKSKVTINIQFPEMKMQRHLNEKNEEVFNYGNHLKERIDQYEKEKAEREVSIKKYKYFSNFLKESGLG
Chain of UniProt P33121 (P33121 whole entry, looked up): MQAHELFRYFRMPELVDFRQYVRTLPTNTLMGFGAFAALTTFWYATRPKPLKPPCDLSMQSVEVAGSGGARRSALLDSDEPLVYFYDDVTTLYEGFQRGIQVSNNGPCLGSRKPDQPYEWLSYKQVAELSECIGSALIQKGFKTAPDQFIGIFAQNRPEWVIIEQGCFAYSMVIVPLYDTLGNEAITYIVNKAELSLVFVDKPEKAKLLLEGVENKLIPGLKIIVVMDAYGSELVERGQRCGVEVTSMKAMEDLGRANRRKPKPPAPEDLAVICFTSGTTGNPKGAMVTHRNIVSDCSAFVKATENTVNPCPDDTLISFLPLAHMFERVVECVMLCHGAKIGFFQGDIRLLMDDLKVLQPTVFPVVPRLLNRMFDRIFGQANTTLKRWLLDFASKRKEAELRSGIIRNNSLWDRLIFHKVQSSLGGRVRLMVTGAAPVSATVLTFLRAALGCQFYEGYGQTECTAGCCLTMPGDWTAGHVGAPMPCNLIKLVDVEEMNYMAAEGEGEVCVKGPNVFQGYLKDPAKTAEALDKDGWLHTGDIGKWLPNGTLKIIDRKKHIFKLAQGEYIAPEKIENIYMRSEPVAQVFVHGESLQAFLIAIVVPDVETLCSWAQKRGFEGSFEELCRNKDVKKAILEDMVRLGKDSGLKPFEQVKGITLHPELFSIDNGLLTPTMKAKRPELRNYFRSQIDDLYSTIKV
Chain of UniProt O15120 (O15120 whole entry, looked up): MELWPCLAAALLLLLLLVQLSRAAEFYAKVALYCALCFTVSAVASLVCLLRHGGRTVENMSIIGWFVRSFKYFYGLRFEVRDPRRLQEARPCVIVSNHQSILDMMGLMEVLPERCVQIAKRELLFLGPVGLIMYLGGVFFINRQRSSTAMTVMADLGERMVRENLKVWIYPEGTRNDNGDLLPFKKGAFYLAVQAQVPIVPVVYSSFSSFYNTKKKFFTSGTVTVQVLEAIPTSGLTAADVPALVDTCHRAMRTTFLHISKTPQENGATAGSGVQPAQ
Chain of UniProt Q9P1F3 (Q9P1F3 whole entry, looked up): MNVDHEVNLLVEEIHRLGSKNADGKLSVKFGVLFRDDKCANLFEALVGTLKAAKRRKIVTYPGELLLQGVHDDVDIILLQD
Chain of UniProt P30838 (P30838 whole entry, looked up): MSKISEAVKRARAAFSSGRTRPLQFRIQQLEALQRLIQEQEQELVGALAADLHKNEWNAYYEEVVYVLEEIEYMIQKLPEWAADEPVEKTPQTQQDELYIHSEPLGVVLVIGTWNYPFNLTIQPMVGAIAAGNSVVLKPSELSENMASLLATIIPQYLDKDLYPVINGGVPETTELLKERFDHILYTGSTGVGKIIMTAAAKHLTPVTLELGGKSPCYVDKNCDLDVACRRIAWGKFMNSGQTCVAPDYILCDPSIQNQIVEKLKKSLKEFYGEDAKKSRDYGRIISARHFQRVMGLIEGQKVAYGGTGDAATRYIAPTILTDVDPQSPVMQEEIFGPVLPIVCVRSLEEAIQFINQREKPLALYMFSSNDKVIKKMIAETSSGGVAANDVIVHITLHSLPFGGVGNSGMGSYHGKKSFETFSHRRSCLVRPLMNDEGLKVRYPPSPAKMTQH

Target | log2 fold change (lapatinib) | log2 fold change (crizotinib) | log2 fold change [1] | log2 fold change (duvelisib) | log2 fold change (gandotinib) | log2 fold change (doramapimod) | log2 fold change [2] | log2 fold change (dasatinib) | log2 fold change [3] | log2 fold change (quisinostat) | log2 fold change [4] | log2 fold change [5] | log2 fold change [6] | log2 fold change (pictilisib) | log2 fold change (tozasertib) | log2 fold change (bafetinib) | log2 fold change (nilotinib) | log2 fold change [7] | log2 fold change [8] | log2 fold change (tipifarnib)
ALDH3A1 (UniProt P30838) | -0.002 | -0.134 | -0.721 | -0.061 | 0.569 | 0.015 | 0.586 | 1.35 (active) | -0.024 | -0.381 | -0.065 | 0.055 | -0.018 |  |  |  |  |  |  | 
ANKRD30B (UniProt Q9BXX2) | -0.049 |  | -0.558 (active) | 0.087 | 0.337 |  | 0.397 | -0.061 | -0.015 |  |  | 0.059 | -0.051 | -0.068 | -0.005 | -0.163 | 0.061 | -0.076 | 0.072 | -0.065
ABRACL (UniProt Q9P1F3) | 0.154 | -0.105 | -0.053 | -0.239 | -0.003 | -0.014 | -0.047 | -0.119 | -0.067 | 0.053 | -0.083 | 0.037 | -0.076 | -0.075 |  | 0.09 | 0.194 | 0.006 | -0.042 | 0.023
ANXA13 isoform 2 (UniProt P27216) | -0.111 | 0.011 | 0.057 | -0.116 | 0.545 (active) | 0.038 | 0.284 | 0.007 | 0.104 | -0.022 | 0.023 | 0.032 | 0.078 | -0.03 |  | -0.195 | -0.001 | 0.005 | -0.079 | 0.123
AGPAT2 (UniProt O15120) |  | -0.097 | 0.006 |  | -0.145 | 0.1 | 0.021 |  |  | 0.006 | 0.018 |  | 0.02 |  | 0.048 |  | -0.044 | 0.046 | -0.037 | 0.029
ACSL1 (UniProt P33121) | -0.03 | -0.115 | 0.021 | 0.043 | -0.049 | 0.053 | 0.061 | -0.132 | 0.05 | 0.007 | 0.034 | -0.025 | -0.04 | -0.094 | 0.033 | -0.038 | -0.004 | -0.002 | 0.013 | -0.013
ALKBH7 (UniProt Q9BT30) |  | -0.049 | 0.289 | 0.091 | 0.08 | -0.062 | 0.187 | -0.017 | -0.226 | 0.006 | 0.044 |  | -0.099 |  | -0.045 |  | -0.039 | -0.04 | -0.452 | 0.107
